Compound activity (PubChem)
SARS PLP yeast: inhibitors of SARS-CoV papain-like protease in yeast; S. cerevisiae expressing SARS-CoV PLpro, growth rescue; Potency, µM (highest dose often 32.9 µM), usual class: activators; 330,000 compounds, 0.19% hits; AID 485353; also: nearly all actives have a fitted effect of over 55% in size
Shiga inhibitor: blocks Shiga toxin action in Vero cells; Vero cells, Shiga toxin protein synthesis inhibition reporter; inhibition, % at 38.7 µM; 290,000 compounds, 9.2% hits; in the data active = inhibition mostly above about 28%, no sharp cut-off; inactive = mostly below about 43%
NS1 inh: influenza NS1 inhibition; Potency, µM (highest dose often 46.1 µM); 270,000 compounds, 0.4% hits; AID 2326; also: actives are rising curves; nearly all actives have a fitted effect of over 50% in size
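Growth recovery, yeast-based: influenza A NS1 expressed in S. cerevisiae causes slow growth, and suppressors are detected by OD600. The parent strain without NS1 is used as positive control.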
CHX counter: counter-screen hit for Shiga toxin inhibitors, cycloheximide; cell reporter, cycloheximide protein synthesis inhibition counterscreen; max response, %; 300,000 compounds, 12% hits; in the data active = max response mostly above about 13%, no sharp cut-off; inactive = mostly below about 14%; also: read at 38.3 µM for the half of the compounds with a filed dose
NS1 inh valid: influenza NS1 function inhibition validation. shares compounds with NS1 inh. influenza NS1 function cell assay, 15-point titration. activity change, negative = inhibition, % at 32.9 µM. 1,400 tested, under 10 active. AID 492980
Of the large screens only hits and unclear results are named; the others gave an inactive call (follow-up assays come after a bar, where shown). A selection: hits, their analogues and other compounds. The true share with any hit is near 12%. Unless noted, calls follow the shape of the full dose curve.

CCOC(=O)N1CCN(C(=O)c2cc3c(s2)-c2c(C)cccc2OC3)CC1	none
Cc1ccc(NC(=O)CCC(=O)N/N=C/c2coc3ccccc3c2=O)cc1	NS1 inh 5.6µM | NS1 inh valid inactive
Cc1ccc(C)c(N(CC(=O)NC2CCCC2)C(=O)CNC(=O)c2cccs2)c1	none
O=C1CCCC2=C1C(c1ccc(Br)cc1)c1c([nH]c(=S)[nH]c1=O)N2 (centres undefined)	NS1 inh 6.3µM | NS1 inh valid inactive
CC(/C=C/c1ccc(N(C)C)cc1)=N/N=C1/NC(=O)CC(C(=O)Nc2ccc(Cl)cc2)S1 (centres undefined)	Shiga inhibitor 60, NS1 inh 10µM, CHX counter 48 | NS1 inh valid inactive
Cc1c(N=Cc2cccs2)c(=O)n(-c2ccccc2)n1C	NS1 inh 14µM | NS1 inh valid inactive
CC[C@@H](C)C(NC(=O)OC(C)(C)C)c1cn([C@@H](Cc2ccc(O)cc2)C(=O)N2CCN(C(=O)OC(C)(C)C)CC2)nn1 (some centres undefined)	none
CN(Cc1ccccc1)C(=O)CCn1c(=O)c2cccn2c2cccnc21	none
Cc1ccccc1NC(=O)c1sc(Cl)nc1C	none
CC(C)CN(C(=O)COC(=O)Cc1c[nH]c2ccccc12)c1c(N)n(Cc2ccccc2)c(=O)[nH]c1=O	none (no result: Shiga inhibitor, NS1 inh, CHX counter)
O=S1(=O)N[C@@H](Cc2ccccc2)COc2cc(Br)ccc21	none (no result: Shiga inhibitor, NS1 inh, CHX counter)
CCCn1c(C(O)c2cccc(OC)c2)nc2ccccc21 (centres undefined)	none
Cc1nnc(-c2cccc(Br)c2)c2cn(-c3cccc(Br)c3)nc12	NS1 inh 8.9µM | NS1 inh valid inactive
CCC(CC)NCc1ccc(OC)cc1OC	NS1 inh inconclusive | NS1 inh valid inactive
O=C(O)c1cc(Cl)c2c(c1)[C@@H]1C=CC[C@@H]1[C@H](c1ccc(S(=O)(=O)N3CCOCC3)cc1)N2	NS1 inh 14µM | NS1 inh valid inactive
COC(=O)c1c(NC(=O)CN2C(=O)c3ccccc3C2=O)sc(Cc2ccc3c(c2)OCO3)c1C	NS1 inh 10µM | NS1 inh valid inactive
O=C(O)C1CC(CCCP(=O)(O)O)CCN1 (centres undefined)	none (no result: SARS PLP yeast, NS1 inh)
COCc1cc(CN2CCCC2)c(O)c2ncccc12	NS1 inh 0.71µM | NS1 inh valid inconclusive
O=c1cc(-c2ccsc2)oc2cc(-c3ccc4c(c3)OCO4)ccc12	none (no result: Shiga inhibitor, NS1 inh, CHX counter)
O=C(N/N=C/c1cn[nH]c1-c1ccc(Cl)cc1)c1ccc([N+](=O)[O-])cc1	none
Cc1ccc(NC(=S)NNc2ccc([N+](=O)[O-])cc2S(=O)(=O)Nc2ccccc2C(=O)O)cc1C	NS1 inh 13µM | NS1 inh valid inactive
O=C(COc1ccc(Cl)cc1Cl)N1CCN(C(=O)c2ccco2)CC1	NS1 inh inconclusive | NS1 inh valid inactive
C=C1CCC[C@]2(C)C[C@H]3OC(=O)C(CNCCN(CC)CC)[C@H]3CC12 (some centres undefined)	none
COc1cccc(/C=N/NC(=O)c2nc(-c3ccccc3)cc(-c3ccccc3)n2)c1	NS1 inh inconclusive | NS1 inh valid inactive
COc1cc(CNc2ccc(O)cc2)cc(Br)c1OCc1ccccc1F	none
N/C(=N\OC(=O)CCC1CCCCC1)c1cccc([N+](=O)[O-])c1	none
Cc1ccc(-n2nc(C)c3c2OC(N)=C(C#N)C3c2ccoc2)cc1 (centres undefined)	NS1 inh 2.5µM, CHX counter 25 | NS1 inh valid inactive
CCC(C)NC(=O)CSc1nc2ccsc2c(=O)n1NC(=O)c1ccccc1 (centres undefined)	none
CCN(CC)C(=O)CSc1nc(O)cc(=O)n1-c1ccccc1OC	NS1 inh 8.9µM | NS1 inh valid inactive
C=CCNC(=O)/C(C#N)=C/c1cn(-c2ccccc2)nc1-c1ccc(OC)c([N+](=O)[O-])c1	NS1 inh inconclusive | NS1 inh valid inactive
CC(N=Cc1c(O)[nH]c(=O)[nH]c1=O)c1ccccc1 (centres undefined)	NS1 inh 10µM | NS1 inh valid inactive
C/C(CC(=O)N(C(C)C)C(C)C)=N\NC(=O)COc1ccc(Br)cc1Br	NS1 inh 11µM | NS1 inh valid inconclusive
CNS(=O)(=O)c1ccc(C)cc1	NS1 inh inconclusive | NS1 inh valid inactive
O=C1CC(Nc2ccc(N3CCOCC3)cc2)C(=O)N1c1cccc(C(F)(F)F)c1 (centres undefined)	NS1 inh 11µM | NS1 inh valid inactive
Cc1[nH]c2ccccc2c1N=Nc1ccccc1C(=O)O	Shiga inhibitor 48, NS1 inh 4.5µM, CHX counter 17 | NS1 inh valid inactive
Cc1c(C(=O)N2CCN(Cc3ccc4c(c3)OCO4)CC2)sc2ncnc(N3CCN(c4ccccc4)CC3)c12	NS1 inh 2.5µM | NS1 inh valid inconclusive
CCCOc1ccc(C(=O)N2CCN(c3ccc(N)cc3Cl)CC2)cc1	NS1 inh 11µM | NS1 inh valid inactive
Cc1ccc(C(=O)N2CCN(C3c4cccc5cccc(c45)C3NS(=O)(=O)c3ccccc3)CC2)cc1 (centres undefined)	NS1 inh 11µM | NS1 inh valid inactive
Cc1ccc(Sc2ncccc2C(=O)O)cc1C	NS1 inh inconclusive | NS1 inh valid inactive
CC1(C)Cc2c(C#N)c(N3CCN(C(=O)c4ccco4)CC3)nc(-c3ccco3)c2CS1	NS1 inh 7.9µM | NS1 inh valid inactive
COc1ccc(C(CCN2CCCC(C)C2)c2c(O)cc(OC)cc2OC)cc1 (centres undefined)	none (no result: SARS PLP yeast, NS1 inh)
O=C(C1CCN(S(=O)(=O)c2ccc3ccccc3c2)CC1)N1CCN(c2ncccn2)CC1	none
O=C(CCN1CCN(c2ccccc2F)CC1)Nc1ccc2c(c1)OCO2	none
CN1C(N)=NC(=O)/C1=C/c1ccc(F)cc1	none
O=C1CC(c2ccco2)CC(O)=C1C=NCC1CCNCC1 (centres undefined)	NS1 inh 10µM | NS1 inh valid inactive
Cn1c(SCC(=O)NNC(=S)Nc2ccccc2)nnc1-c1ccncc1	NS1 inh 3.2µM | NS1 inh valid inactive
Nc1nc(Nc2ccccc2)nc(NCc2ccccc2)c1[N+](=O)[O-]	none
CC(C)N1C(=O)CSC1c1ccc(Br)cc1 (centres undefined)	none (no result: NS1 inh)
O=C(Cc1ccc(Cl)cc1)Nc1ccc(N2CCN(C(=O)c3ccco3)CC2)c(Cl)c1	NS1 inh 0.28µM | NS1 inh valid inconclusive
O=C(O)Cc1cc(F)c(S(=O)(=O)N2CCN(S(=O)(=O)c3ccc4c(c3)OCCO4)CC2)cc1F	none (no result: SARS PLP yeast, NS1 inh)
CC(C)c1ccc(NC(=O)C(c2ccccc2)N2CCOCC2)cc1 (centres undefined)	none
O=C(N/N=C/c1ccc(N2CCOCC2)cc1)c1ccc(NS(=O)(=O)c2cccs2)cc1	none (no result: NS1 inh)
Cc1ccc(-n2c(SCC(=O)Nc3cccc(S(N)(=O)=O)c3)nc3ccccc32)cc1	none
Cc1cc(NC(=O)c2ccccc2)ncc1NC(=O)c1ccco1	Shiga inhibitor 87, NS1 inh inconclusive, CHX counter 18 | NS1 inh valid inactive
COc1ccc(CCNC(=O)c2ccc3c(c2)N(Cc2ccc(C)cc2)CCS3)cc1OC	NS1 inh 7.9µM | NS1 inh valid inactive
CC(C)C(=O)n1nc(-c2cccnc2)nc1NCc1cccs1	none (no result: NS1 inh)
Cc1nnc(NC(=O)c2cc(-c3ccco3)nc3ccccc23)s1	none (no result: Shiga inhibitor, NS1 inh, CHX counter)
O=C1c2ccccc2C(O)N1c1ccccc1 (centres undefined)	none
Cc1cc(C)cc(NS(=O)(=O)c2ccc3[nH]cc(C(=O)N4CCc5ccccc54)c(=O)c3c2)c1	NS1 inh 22µM | NS1 inh valid inactive
Cc1nc(NC(=S)NC(=O)COc2ccccc2Cl)ccc1Br	none
